Results on 40 compounds are retold here after PubChem BioAssay (Tox21).

Records with an inconclusive call do not appear. Activity calls are given as the source filed them. Calls follow the shape of the full dose curve.
% is scaled to controls: 0 for no effect and ±100 for the full control effect.

The test in a line: qHTS assay to identify small molecule agonists of the NFkB signaling pathway - cell viability counter screen (AID 1159515). Also: nearly all actives have a fitted effect of over 55% in size. The conditions noted are these: NFkB-bla ME-180 viability, CellTiter-Glo luminescence, 5 h; series mostly up to 61 µM; activity, negative = cytotoxic: at the top concentration. The text has this: National Center for Advancing Translational Sciences [NCATS]
NIH Chemical Genomics Center [NCGC]
U.S. Environmental Protection Agency [EPA]
National Institutes of Environmental Health Sciences [NIEHS]
National Toxicology Program [NTP]
U.S. Food and Drug Administration [FDA]
Transcription factors and their stimulated target gene expression play pivotal roles across many cellular processes including responses to environmental stimuli. Proper regulation of associated pathways is critical to maintain cell health and function. Constitutive activation of transcription factor pathways has been implicated in tumors as it may block cellular functions such as apoptosis and lead to invasion and metastasis. One important transcription factor that stimulates gene expression in response to cytokines, UV radiation, and other stimuli is nuclear factor-kappa B (NFkB). To measure activation of the NFkB pathway, the CellSensor NFkB-bla ME-180 cell line (Life Technologies, Carlsbad, CA) that stably expresses beta-lactamase reporter gene under the regulation of a NF-kB response element was used. This assay allows measurement of the NFkB pathway activity induced by compounds in a ME-180 cell line. This system quantitates NF-kB activity using a FRET-based assay system where beta-lactamase expression disrupts FRET, allowing for fluorescent measurement of activity. This cell line has been used to screen the Tox21 10K compound library and to identify compounds that induce the NFkB pathway activity. The cytotoxicity of the Tox21 compound library against the NFkB-bla ME-180 cell line was tested in parallel by measuring cell viability using the CellTiter-Glo assay in the same wells.
Tox21 Assay Protocol Summary:
NFkB-bla ME-180 cells were dispensed at 2,000 cells/6 uL of assay medium per well into black wall/clear-bottom 1536-well plates using a Multidrop Combi (ThermoFisher Scientific, Waltham, MA) dispenser. After the assay plates were incubated at 37 C and 5% CO2 for an overnight, 23 nL of compounds dissolved in DMSO, positive controls or DMSO only was transferred to the assay plate by a Pintool station (Kalypsys, San Diego, CA). The assay plates were incubated at 37 C and 5% CO2 for 5 hr. One uL of LiveBLAzer B/G FRET substrate (Life Technologies) was added using a Flying Reagent Dispenser (Aurora Discovery, San Diego, CA) and the plates were incubated at room temperature for 1.5 hr. Fluorescence intensity (405 nm excitation, 460 nm and 530 nm emissions) was measured using an Envision plate reader (PerkinElmer, Shelton, CT). For cytotoxicity, 3 ul/well of CellTiter-Glo reagent was added into the assay plates using an FRD. After 30 min incubation at room temperature, the luminescence intensity was measured using a ViewLux plate reader (PerkinElmer).
(In general: Quantitative high-throughput screening tests each substance at several concentrations.)
For `CCCOC(=O)CC`, the “activity, negative = cytotoxic” value was 3.49% (inactive).

Turning to `CCOC(=O)c1ccccc1`, the “activity, negative = cytotoxic” value is 5.59% (inactive).

For the compound `CNCCO`, the “activity, negative = cytotoxic” value was -3.87% (inactive).

In the case of `CC(=O)Oc1cccc(C)c1`, the “activity, negative = cytotoxic” value is 15% (inactive).

As for `CC(C)CC(C)(N)C#N` (stereo not given), the “activity, negative = cytotoxic” value was -3.71% [at 78.8 µM] (inactive).

On to `CCCCN(CCC(=O)OCC)C(C)=O`, for which the “activity, negative = cytotoxic” value is 7.05% (inactive).

`c1ccc(CCc2ccccc2)cc1`: the “activity, negative = cytotoxic” value is -4.94% (inactive).

Consider `CC(=O)N1C[C@H](O)C[C@H]1C(=O)O`, for which the “activity, negative = cytotoxic” value is 13.3% (inactive).

With `CC1=CCC(O)(C(C)C)CC1` (stereo not given), the “activity, negative = cytotoxic” value is 4.34% (inactive).

For the compound `O=C(CO)[C@@H](O)[C@H](O)[C@H](O)CO`, the “activity, negative = cytotoxic” value was -5.44% [at 78.8 µM] (inactive).

Turning to `C[C@@H]1CCC[C@H](C)N1`, the “activity, negative = cytotoxic” value is 4.42% (inactive).

`COc1ccc2cc1Oc1cc3c(cc1OC)CC[N+](C)(C)[C@H]3Cc1ccc(cc1)Oc1c(OC)c(OC)cc3c1[C@@H](C2)[N+](C)(C)CC3`: the “activity, negative = cytotoxic” value is 8.6% (inactive).

With `C[C@H]1C[C@H]2[C@@H]3CCC4=CC(=O)C=C[C@]4(C)[C@H]3C(=O)C[C@]2(C)[C@@]1(O)C(=O)CO`, the “activity, negative = cytotoxic” value was -1.15% (inactive).

For the compound `CCC(C)(CN(C)C)OC(=O)c1ccccc1` (stereo not given), the “activity, negative = cytotoxic” value is 3.99% (inactive).

In the case of `C=C(C)C(=O)OCC(O)CO` (stereo not given), the “activity, negative = cytotoxic” value was 1.58% (inactive).

As to `CC(=O)N[C@H]1[C@H]([C@H](O)[C@H](O)CO)OC(C(=O)O)=C[C@@H]1N=C(N)N`, the “activity, negative = cytotoxic” value is 10.4% (inactive).

Take `CN(C)CCCCCCN(C)C`: the “activity, negative = cytotoxic” value is 0.091% [at 78.8 µM] (inactive).

With `CC(C(=O)O)c1cccc(Oc2ccccc2)c1` (stereo not given), the “activity, negative = cytotoxic” value was 5.58% (inactive).

Turning to `C=C[Si](OC(C)=O)(OC(C)=O)OC(C)=O`, the “activity, negative = cytotoxic” value is -0.924% (inactive).

With `CC(=O)OCC(=O)[C@@]1(O)[C@H](C)C[C@H]2[C@@H]3CCC4=CC(=O)C=C[C@]4(C)[C@@]3(F)[C@@H](O)C[C@@]21C`, the “activity, negative = cytotoxic” value was -21.5% (inactive).

On to `CCN1C=CN(C)C1C` (stereo not given), for which the “activity, negative = cytotoxic” value is -0.257% [at 78.8 µM] (inactive).

Consider `CCCCCCCCCC[N+](C)(C)[O-]`, for which the “activity, negative = cytotoxic” value is -14.8% (inactive).

Take `COc1c(N2CCNC(C)C2)c(F)cc2c(=O)c(C(=O)O)cn(C3CC3)c12` (stereo not given): the “activity, negative = cytotoxic” value is -0.193% (inactive).

For the compound `CC(C)CCCO`, the “activity, negative = cytotoxic” value was 0.802% (inactive).

With `CCOC(=O)OC(C)OC1=C(C(=O)Nc2ccccn2)N(C)S(=O)(=O)c2ccccc21` (stereo not given), the “activity, negative = cytotoxic” value was 0.533% (inactive).

`NCCCC[C@H](N[C@@H](CCc1ccccc1)C(=O)O)C(=O)N1CCC[C@H]1C(=O)O`: the “activity, negative = cytotoxic” value is 13.1% (inactive).

`O=C(CO)[C@@H](O)[C@H](O)[C@@H](O)CO`: the “activity, negative = cytotoxic” value was 9.09% (inactive).

Take `C=COCC1CCC(COC=C)CC1` (stereo not given): the “activity, negative = cytotoxic” value is 0.333% (inactive).

Turning to `C1CCC2=NCCCN2CC1`, the “activity, negative = cytotoxic” value was -0.255% (inactive).

Take `CCOCC(C)O` (stereo not given): the “activity, negative = cytotoxic” value was 8.51% (inactive).

Turning to `CCCO[Si](OCCC)(OCCC)OCCC`, the “activity, negative = cytotoxic” value is -3.04% (inactive).

As to `CN(C)C(=O)Oc1cccc([N+](C)(C)C)c1`, the “activity, negative = cytotoxic” value was 7.64% (inactive).

Turning to `Cc1nc(C2CCCCC2)c(-c2ccc(S(N)(=O)=O)c(F)c2)o1`, the “activity, negative = cytotoxic” value was 0.356% (inactive).

Regarding `Cc1ccc(C(=O)c2ccc(CC(=O)O)n2C)cc1`, the “activity, negative = cytotoxic” value is 4.83% (inactive).

As for `C=C(C)C(=O)OCC1CCCO1` (stereo not given), the “activity, negative = cytotoxic” value was 5.7% (inactive).

Regarding `O=[N+]([O-])c1ccc(/C=N\O)o1`, the “activity, negative = cytotoxic” value is 12.7% (inactive).

On to `O=Cc1cccc(Br)c1`, for which the “activity, negative = cytotoxic” value is -4.68% [at 78.8 µM] (inactive).

Turning to `Clc1cc(Cl)c(Cl)nc1Cl`, the “activity, negative = cytotoxic” value was 7.9% (inactive).

As for `C=COC(=O)C(C)(CC)CCC(C)C` (stereo not given), the “activity, negative = cytotoxic” value is 1.6% (inactive).

With `CC(C)(CCC(=O)O)C(=O)O`, the “activity, negative = cytotoxic” value is 16.9% [at 78.8 µM] (inactive).
